# Bead autofluor: flagged as autofluorescent in microsphere protease counterscreen; 3.1% of 360,000 active; AID 624483; compound autofluorescence counterscreen, microsphere flow cytometry; active compounds read high; fluorescence intensity (test concentration not listed); in the data active = fluorescence intensity above about 16000; inconclusive = no clear call, values can overlap the other calls
# BoNT-A LC inh2: inhibitors of Botulinum neurotoxin A light chain protease; inhibition, % at 10 µM; multiplex microsphere protease substrate cleavage, flow cytometry; 0.17% of 360,000 active; note: plate controls were buffer without enzyme for full effect and enzyme alone for no effect
# GDH-TPI inh: counter-screen for M. tuberculosis FBA inhibitors: GDH-TPI coupled enzymes. GDH-TPI coupled enzyme counterscreen, NADH absorbance. inhibition, % at 4.8 µM. 1.2% of 360,000 active. AID 588335; in the data active = inhibition above about 30%;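 note: 0% = DMSO wells and 100% = wells lacking the enzyme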
# BoNT-F LC inh: blocks Botulinum neurotoxin F light chain protease; Multiplex microsphere protease cleavage assay, flow cytometry; AID 588497; 0.22% of 360,000 active; inhibition, % at 10 µM; in the data active = inhibition above about 35%, passing the limit was not always enough; inconclusive = no clear call, values can overlap the other calls; note: plate controls were buffer without enzyme for full effect and enzyme alone for no effect
# FBA Mtb inh: Mtb fructose-bisphosphate aldolase inhibition; P9WQA3; purified M. tuberculosis FBA, fluorescence read-out; inhibition, % at 1 µM; 2.3% of 360,000 active; in the data active = inhibition above about 27%;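 note: 0% = vehicle and 100% = reference inhibitor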
# Target sequence (P9WQA3 whole entry, looked up): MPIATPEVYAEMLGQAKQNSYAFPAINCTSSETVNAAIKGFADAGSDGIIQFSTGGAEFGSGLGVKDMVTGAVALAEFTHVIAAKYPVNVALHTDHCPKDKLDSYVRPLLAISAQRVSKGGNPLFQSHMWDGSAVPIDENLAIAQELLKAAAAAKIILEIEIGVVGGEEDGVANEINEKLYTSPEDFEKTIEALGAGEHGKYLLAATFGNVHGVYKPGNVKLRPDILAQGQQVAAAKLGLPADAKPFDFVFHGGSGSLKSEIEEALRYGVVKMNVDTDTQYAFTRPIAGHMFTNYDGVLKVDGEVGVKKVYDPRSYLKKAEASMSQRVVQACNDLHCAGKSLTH
# Anthrax LF inh2: blocks Bacillus anthracis lethal factor protease | P15917 | multiplex microsphere protease cleavage assay, LF | inhibition, % at 10 µM | 0.12% of 360,000 active | AID 588501; note: plate controls were buffer without enzyme for full effect and enzyme alone for no effect
# * = called active by the depositor; u = inconclusive; x = no result shown; + = active, no number. Sampled rows, rich in hits. Any-hit rate of the full collection: about 6.7%. Cut-off read from the data, not from the text of the source, unless noted: active = inhibition above about 30%; inconclusive = no clear call, values can overlap the other calls; inactive = below that.
SMILES,Bead autofluor,BoNT-A LC inh2,GDH-TPI inh,BoNT-F LC inh,FBA Mtb inh,Anthrax LF inh2
O=c1oc(-c2ccc(O)c(O)c2)cc2cccc(O)c12,6324,-1,13,-14,-1,0
CC1(C)Cc2c(C#N)c(SCc3ccccc3)nc(N3CCOCC3)c2CO1,2451,0,75*,0,-6,5
CCOC(=O)c1c(C)[nH]c(C(=O)OCC(O)=C(C#N)c2nc3ccccc3[nH]2)c1C,4386,1,11,2,-1,4
O=C(NCC1CCCO1)c1ccc(S(=O)(=O)Nc2ccccc2F)cc1 (stereo unspecified),6552,0,-5,-5,0,-2
COc1ccc(CNc2oc(COc3ccccc3)nc2C#N)cc1,9489,1,6,3,-2,-10
Cc1ccc(-c2ccc(/C=N/n3cnnc3)o2)cc1Cl,4030,0,36*,-4,7,-3
CCCc1cc(=O)oc2c(C)c(OCC(=O)N3C[C@H]4C[C@@H](C3)c3cccc(=O)n3C4)ccc12,4299,0,21,-1,9,-1
CN(C)c1ccc(/C=N/NC(=O)CNC(=O)c2ccc3c(c2)OCCO3)cc1,2371,0,40*,-1,24,-2
Cc1cc(C)nc(NC(=O)c2cnc3sccn3c2=O)n1,5561,0,46*,-5,4,-1
Cc1nn(-c2ccccc2)c2nc3c(cc12)C(=O)CCC3,1956,0,17,-4,4,2
CCOC(=O)c1ccc(NC(=O)CC2S/C(=N/N=C3/NC(=O)CS3)NC2=O)cc1 (stereo unspecified),4415,-1,7,-6,0,-3
Cc1ccsc1CN1CCN(c2ccccn2)CC1,21639*,3,8,8,-1,-2
CCn1c(SCC(=O)N2CCCCC2)nnc1-c1ccc(S(=O)(=O)N2CCN(C)CC2)cc1,16315*,1,5,3,13,0
CN(Cc1cc2ccccc2[nH]c1=O)C(=O)COc1ccccc1,5543,-2,13,-2,0,-2
CCOc1ccc(C2C(C#N)=C(N)Oc3c2c(=O)oc2ccccc32)cc1 (stereo unspecified),24671*,u,3,-6,5,-2
CCn1c(Cc2ccccc2)nnc1SCC(=O)Nc1cc(C)on1,21460*,3,7,3,2,-4
O=C(Oc1c(-c2ccccc2)oc2ccccc2c1=O)c1ccccc1,8199,0,18,-2,2,1
CN1CCCC1CN1CCCC1 (stereo unspecified),6209,-1,x,-21,-2,-15
CCCCCCCCOC(=O)CCn1[nH]c(=O)c2ccccc2c1=O,2753,0,5,4,5,-2
Cc1ccsc1C1Nc2ccccc2C(=O)N1O (stereo unspecified),2048,0,0,-2,0,-1
Cc1cc(=O)oc2c3c(cc(OCC(=O)N4CCC[C@H]4C(=O)O)c12)OC(C)(C)CC3,5829,-1,26,-7,+,-5
COc1ccc(C2=NN(C(=O)CCC(=O)O)C(c3cccs3)C2)cc1 (stereo unspecified),4053,-1,5,-4,7,-3
COC(=O)Cn1cc(C=C2C(=O)NC(=O)NC2=O)c2ccccc21,3011,0,0,42*,-3,12
NC(=O)C1CCN(c2nc(C3CC3)nc3c2nnn3Cc2ccccc2Cl)CC1,25043*,u,6,-5,-1,-3
COc1ccc(-c2cc(=NCCC(=O)O)c3cc(C)ccc3o2)cc1,4391,0,26,-3,+,2
O=C(NCCOc1ccccc1F)c1cc([N+](=O)[O-])ccc1N1CCOCC1,x,x,13,x,-1,x
O=c1[nH]c(C2CCN(S(=O)(=O)c3ccccc3)CC2)nc2c1nnn2Cc1ccccc1,4633,1,-2,-2,3,-2
CC(=O)Nc1ccc(S(=O)(=O)N2CCOCC2)cc1,21279*,2,-3,4,0,-2
Cn1c(SCCOc2ccc(F)cc2)nnc1-c1ccncc1,3300,0,9,1,3,-3
CCOc1cc(/C=N/NC(=O)c2cc3c(ccc4ccccc43)o2)ccc1O,5574,6,44*,-4,9,-1
